Test results published in PMC5540273 (PLoS ONE, 2017).

Assays:
Conditions in all cases: concentration: 1 μM, replicates: in singlicate; n = 1
MRCKA = test system: MRCKA
MRCKB = test system: T1, MRCKB
T1 construct: gene CDC42BPB

MST1R = test system: MST1R
MST1 = test system: T2, MST1
T2 construct: gene STK4

MST2 = test system: T3, MST2
T3 construct: gene STK3

MST3 = test system: T4, MST3
T4 construct: gene STK24

MST4 = test system: MST4
MTOR = test system: MTOR
MUSK = test system: MUSK
MYLK2 = test system: MYLK2
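Further: KINOMEscan kinase panel screen.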

| Structure (SMILES) | %Inh (MRCKA) [%] | %Inh (MRCKB) [%] | %Inh (MST1R) [%] | %Inh (MST1) [%] | %Inh (MST2) [%] | %Inh (MST3) [%] | %Inh (MST4) [%] | %Inh (MTOR) [%] | %Inh (MUSK) [%] | %Inh (MYLK2) [%] |
| --- | --- | --- | --- | --- | --- | --- | --- | --- | --- | --- |
| CNc1nccc(-c2c(-c3ccc(F)cc3)ncn2CCCN2CCOCC2)n1 [SB-222516] | 8 | 0 | 0 | 0 | 14 | 14 | 0 | 11 | 0 | 0 |
| Fc1cccc(COc2ccc(Nc3ncnc4sc(-c5ccc[nH]5)cc34)cc2Cl)c1 [GW707818] | 23 | 6 | 33 | 0 | 18 | 8 | 0 | 13 | 0 | 14 |
| Fc1ccc(-c2ncn(CCCNCc3ccccc3)c2-c2ccncc2)cc1 | 0 | 18 | 18 | 2 | 39 | 11 | 0 | 11 | 9 | 0 |
| COc1ccc(Nc2nccc(N3CCC(NC(=O)c4cccc(NC(C)=O)c4)C3)n2)cc1 (stereo not shown) [GSK1379732] | 0 | 0 | 34 | 0 | 10 | 13 | 0 | 8 | 0 | 8 |
| Cl.c1ccc(Cn2ncc3cc(Nc4ncnc5ccccc45)ccc32)cc1 [GW273749] | 10 | 0 | 27 | 0 | 8 | 0 | 0 | 8 | 0 | 2 |
| CC(C)(C)c1ccc(-n2cnc3c(N)ncnc32)cc1 [SKF-97263] | 0 | 3 | 17 | 13 | 18 | 0 | 0 | 15 | 0 | 0 |
| O=c1cc(N2CCOCC2)nc2n(Cc3cccc(Cl)c3)ccn12 [GSK2296823] | 7 | 16 | 17 | 0 | 11 | 0 | 0 | 62 | 11 | 2 |
| COC(=O)c1cccc(NC(=O)NCCNc2ccnc(Nc3ccc(F)cc3)n2)c1 [GSK1379883] | 0 | 0 | 25 | 0 | 5 | 0 | 0 | 37 | 4 | 0 |
| Cl.Fc1ccccc1COc1ccc(Nc2ncnc3ccc(-c4nnc(C(F)(F)F)o4)cc23)cc1Cl [GW424170] | 7 | 0 | 18 | 0 | 0 | 0 | 0 | 0 | 0 | 0 |
| Fc1cccc(COc2ccc(Nc3ncnc4cc[nH]c34)cc2Cl)c1 | 10 | 0 | 30 | 16 | 19 | 23 | 0 | 0 | 10 | 0 |
| Cl.c1ccc(Cn2ccc3cc(Nc4ncnc5ccccc45)ccc32)cc1 [GW275568] | 7 | 11 | 43 | 0 | 22 | 17 | 0 | 16 | 11 | 19 |
| CCC(CC)(CC)n1cnc2c(N)ncnc21 [SKF-97620] | 0 | 13 | 0 | 6 | 7 | 10 | 30 | 14 | 11 | 19 |
| Cl.Cn1ccc(-c2cccc(Nc3ccnc4cc(-c5nccs5)ccc34)c2)n1 [GW525701] | 37 | 0 | 29 | 0 | 0 | 0 | 0 | 35 | 0 | 0 |
| FC(F)(F)c1ccc(-c2cc(-c3c[nH]nc3-c3ccccn3)ccn2)cc1 [GW599550] | 19 | 0 | 33 | 17 | 8 | 8 | 0 | 13 | 14 | 13 |
| Nc1nc(-c2ccccn2)c(-c2ccnc3ccccc23)s1 [GW548057] | 8 | 0 | 50 | 0 | 0 | 16 | 0 | 31 | 0 | 9 |
| Nc1n[nH]c2nnc(-c3ccccc3)cc12 [SB-517389] | 16 | 0 | 27 | 0 | 5 | 0 | 0 | 14 | 8 | 13 |
| CN1c2ccc(-c3ccc(C(=O)NCCO)cc3)cc2-c2[nH]ncc2S1(=O)=O | 0 | 5 | 0 | 5 | 35 | 10 | 0 | 23 | 0 | 0 |

| Structure (SMILES) | %Inh (MRCKA) [%] | %Inh (MRCKB) [%] | %Inh (MST1R) [%] | %Inh (MST1) [%] | %Inh (MST2) [%] | %Inh (MST3) [%] | %Inh (MST4) [%] | %Inh (MTOR) [%] | %Inh (MUSK) [%] | %Inh (MYLK2) [%] |
| --- | --- | --- | --- | --- | --- | --- | --- | --- | --- | --- |
| Clc1cc(Nc2ncnc3cc[nH]c23)ccc1OCc1ccccn1 | 0 | 8 | 37 | 12 | 48 | 28 | 0 | 0 | 13 | 11 |
| Cc1cccc(-c2nc(Nc3ccc4[nH]nnc4c3)c3ccccc3n2)n1 [GW867587] | 0 | 2 | 0 | 0 | 0 | 0 | 0 | 5 | 2 | 0 |
| Fc1ccc(Nc2nccc(-c3c(-c4ccc(Cl)cc4)nn4ncccc34)n2)cc1F [GW829058] | 2 | 21 | 0 | 13 | 11 | 0 | 30 | 26 | 26 | 16 |
| CN1CCC(n2cnc(-c3ccc(F)cc3)c2-c2ccnc(NC3CCNCC3)n2)CC1 [SB-229482] | 6 | 0 | 33 | 3 | 24 | 0 | 0 | 0 | 0 | 21 |
| Nc1nc(-c2ccc3c(N)n[nH]c3c2)cc(N2CCCCC2)n1 [GSK2228768] | 0 | 0 | 11 | 0 | 0 | 0 | 0 | 0 | 3 | 0 |
| CNc1nccc(-c2c(-c3ccc(F)cc3)ncn2C2CCN(C)CC2)n1 [SB-222903] | 0 | 5 | 0 | 0 | 0 | 0 | 0 | 18 | 0 | 0 |
| CSc1ccc(NC2=C(c3ccccc3Cl)C(=O)NC2=O)cc1 [SB-342411] | 0 | 0 | 27 | 6 | 0 | 0 | 8 | 13 | 0 | 8 |
| Cc1ccc(NC(=O)c2cccc(C#N)c2)cc1-c1ccc(C(=O)Nc2ccncc2)cc1 [GSK1398463] | 3 | 8 | 38 | 0 | 0 | 0 | 0 | 4 | 10 | 26 |
| COc1ccc(NC(=O)c2ccc(-c3cc(-c4nnc(C)o4)ccc3C)cc2)cc1 [GW595885] | 0 | 3 | 34 | 0 | 0 | 0 | 0 | 14 | 12 | 0 |
| COC(=O)c1c(-c2ccccc2)c2cc(Cl)ccc2c(=O)n1Cc1ccc(S(C)(=O)=O)cc1 | 0 | 0 | 24 | 1 | 18 | 7 | 0 | 0 | 0 | 0 |
| OCCOCCn1ccc2ncnc(Nc3ccc(Oc4cccc(Cl)c4)c(Cl)c3)c21 | 0 | 0 | 0 | 0 | 0 | 0 | 0 | 46 | 0 | 0 |
| Nc1nc(-c2ccc3c(N)n[nH]c3c2)cc(N2CCC[C@@H](C(=O)Nc3ccccc3)C2)n1.O=C(O)C(F)(F)F.O=C(O)C(F)(F)F [GSK2288359] | 2 | 0 | 14 | 0 | 30 | 0 | 0 | 15 | 4 | 5 |
| CC(C)(C)OC(=O)NC1CCCN(c2cc(-c3ccc4c(N)n[nH]c4c3)nc(N)n2)C1 (stereo not shown) [GSK2286096] | 9 | 0 | 31 | 0 | 0 | 6 | 0 | 8 | 0 | 24 |
| COc1ccc(-c2oc3ncnc(N)c3c2-c2ccc(OC)cc2)cc1 [SB-589132] | 0 | 0 | 46 | 7 | 0 | 0 | 0 | 75 | 17 | 0 |
| O=C(c1ccc(-c2cc(-c3c[nH]nc3-c3ccccn3)ccn2)cc1)N1CCCC1 [GW792479] | 24 | 0 | 0 | 0 | 0 | 11 | 0 | 14 | 9 | 0 |
| Cn1ccc2ncnc(Nc3ccc(Oc4cccc(Cl)c4)c(Cl)c3)c21 | 0 | 0 | 42 | 6 | 25 | 10 | 0 | 0 | 3 | 20 |
| N#Cc1ccc(Oc2ccc(Nc3ncnc4cc[nH]c34)cc2Cl)cc1 | 12 | 32 | 11 | 10 | 19 | 24 | 0 | 13 | 6 | 16 |
